Measurements reported in the supplement of paper PMC7530171.
Values joined by “and” are separate entries in the source; they are usually repeats but may differ in a detail not shown here. Identical values can stand only once. Counter-ions that a name gives are not always drawn. ± gives the standard deviation.

system: THP-1; assay: THP-1 cell loss relative to DMSO control; higher = more host cell loss (toxicity); extreme values may be limits of the assay; conditions: 10 µM; 4 days; infection: M. tuberculosis H37Rv
Experimental: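 OICR kinase inhibitor library screened in duplicate at 10 uM against M. tuberculosis-infected THP-1 macrophages, 4 days at 37 C. THP-1 cell loss (cytotoxicity or loss of adherence) was quantified from Hoechst-stained nuclei counts by high-content imaging and normalised to the 1% DMSO control; 100 = complete loss of host cells.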

Row | SMILES | THP-1 cell loss
1 | COCC(=O)NC/C=C/c1ccc2ncnc(Nc3ccc(Oc4ccc(C)nc4)c(C)c3)c2c1 | 25.9 ± 5.7%
2 | OCCC#Cc1nc(-c2ccc(F)cc2)c(-c2ccncc2)n1CCCc1ccccc1 | 66.42 ± 0.12%
3 | NC(=O)Nc1cc(-c2cccc(F)c2)sc1C(=O)N[C@H]1CCCNC1 | 84.2 ± 22%
4 | C[C@@H]1CCN(C(=O)CC#N)C[C@@H]1N(C)c1ncnc2[nH]ccc12 | 9.64 ± 8.9%
5 | CNc1nccc(-c2cccnc2Oc2cc(C(=O)Nc3cccc(C(F)(F)F)c3)ccc2C)n1 | 100%
6 | CCCOc1ccc(/C=C2/SC(=O)NC2=O)cc1 [PIM1/2 Kinase Inhibitor VI] | 4.36 ± 6.2%
7 | C=CC(=O)Nc1cc2c(Nc3ccc(F)c(Cl)c3)ncnc2cc1C#CC(C)(C)N1CCN(C)CC1 | 100%
8 | O=C1C(Cl)=C(NCCN2CCOCC2)C(=O)c2ncccc21 | 93.7 ± 8.8%
9 | O=Nc1c(-c2c(O)[nH]c3cc(Br)ccc23)[nH]c2ccccc12 [6-bromoindirubin-3'-oxime] | 100%
10 | NC1(c2ccc(-c3nc4ccn5c(=O)[nH]nc5c4cc3-c3ccccc3)cc2)CCC1 | 34.3 ± 6.7%
11 | Fc1ccc(-c2nc3n(c2-c2ccncc2)CCS3)cc1 | 7.21% and 5.2%
12 | O=C1NCCc2[nH]c(-c3ccncc3)cc21 | 100%
13 | CC(=O)c1c(C)c2cnc(Nc3ccc(N4CCNCC4)cn3)nc2n(C2CCCC2)c1=O | 30.5 ± 8.2%
14 | COc1ccc(C(=O)Nc2sc3c(c2C(N)=O)CCCC3)cc1OC | 100%
15 | COc1cc(SC)ccc1C(=O)N1CCC(Cc2ccccc2)CC1 | 0.379 ± 0.54%
16 | Cc1ccc([N+](=O)[O-])cc1S(=O)(=O)N(C)/N=C/c1cnc2ccc(Br)cn12 [PIK-75 hydrochloride] | 100%
